Source: PubChem BioAssay
Hits are enriched below; roughly 12% of the tested compounds scored in any of these assays.
JMJD2A Tudor – qHTS Assay for Inhibitors of JMJD2A-Tudor Domain | Lysine-specific demethylase 4A (Homo sapiens), O75164 | AlphaScreen JMJD2A-Tudor / H3K4me3 peptide binding | Potency, µM (highest dose often 114 µM), inactives show at the top dose activity change, negative = inhibition, hits mostly inhibitors | 4.4% of 390,000 active | AID 504339, 2011; note: % is set by controls: 0 for no effect and ±100 for the full control effect; nearly all actives have a fitted effect of over 50% in size
Sfp inh – qHTS Assay for Inhibitors of Bacillus subtilis Sfp phosphopantetheinyl transferase (PPTase) | 4'-phosphopantetheinyl transferase ffp (Bacillus subtilis), Q9F4F7 | Biochemical Sfp PPTase activity, qHTS | Potency, µM, without a hit: largest response in the series, negative = inhibition, usual class: inhibitors | 3.5% of 310,000 active | AID 1490, 2009;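 note: the enzyme is Sfp with the accession as filed and its product quenches rhodamine fluorescence; 0% = enzyme reaction without inhibitor and -100% = no enzyme wells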
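With Hepes-Na pH 7.6 buffer containing 10 mM MgCl2, Sfp (15 nM) modified BHQ-2-YbbR (12.5 uM) using rhodamine-CoA (5 uM). Two reads 30 minutes apart at 525/598 nm yielded each well's rate.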
L3MBTL1 block – qHTS Assay for the Inhibitors of L3MBTL1; Lethal(3)malignant brain tumor-like protein 1 (Homo sapiens), Q9Y468; AlphaScreen L3MBTL1–H3K9me1 peptide binding; Potency, µM (top dose mostly 57.1 µM), inactives show at the highest dose activity, negative = inhibition, hits mostly inhibitors; 0.66% of 230,000 active; AID 485360, 2010; note: % is set by controls: 0 for no effect and ±100 for the full control effect; nearly all actives have a fitted effect of over 60% in size
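L3MBTL1 (50 nM) pre-complexed 30 min with biotinylated H3(1-15)K9me1 peptide (75 nM), then compounds added for 30 min at room temperature; AlphaScreen streptavidin donor/nickel chelate acceptor beads (10 ug/mL final) read after 30 min dark incubation.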
HP1b binding inh – HTS for Inhibitors of HP1-beta Chromodomain Interactions with Methylated Histone Tails. Chromobox protein homolog 1 (Homo sapiens), P83916. AlphaScreen HP1-beta / biotin-H3K9me3 peptide binding. Potency, µM (doses to about 114 µM), for the others: at the top dose activity change, negative = inhibition, most hits filed as inhibitors. 0.56% of 390,000 active; note: nearly all actives have a fitted effect of over 70% in size
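AlphaScreen: HP1-beta (50 nM) preformed 30 min with biotin-H3(1-18)K9me3 peptide (50 nM) in PBS pH 7.4, 0.01% Tween-20. Compound added for 30 min at RT, then streptavidin donor/nickel chelate acceptor beads (10 ug/mL) for 30 min.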
BAZ2B block – qHTS Assay for Inhibitors of BAZ2B; Bromodomain adjacent to zinc finger domain protein 2B (Homo sapiens), Q9UIF8; AlphaScreen BAZ2B-H3K14Ac peptide displacement; Potency, µM (highest dose often 114 µM), for inactives: at the highest dose activity change, negative = inhibition, hits mostly inhibitors; 4.4% of 360,000 active; note: % is set by controls: 0 for no effect and ±100 for the full control effect; nearly all actives have a fitted effect of over 60% in size
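Compounds, titrated to a top concentration of 110 uM, were incubated 30 min at room temperature with preformed BAZ2B/acetyl-K14 H3 peptide complex (50 nM each). Proximity signal was measured by AlphaScreen after 20 min with beads.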
G9a block – qHTS Assay for Inhibitors of Histone Lysine Methyltransferase G9a; Potency, µM (titrated, usually from 102 µM), inactives show top-dose activity, negative = inhibition, most hits filed as inhibitors; Histone-lysine N-methyltransferase EHMT2 (Homo sapiens), Q96KQ7; 8.8% of 350,000 active; G9a H3K9 monomethylation, AlphaScreen, 2 h; note: % is set by controls: 0 for no effect and ±100 for the full control effect; nearly all actives have a fitted effect of over 75% in size
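Step 1: enzyme (final 20 nM) with compound, 15 min RT. Step 2: substrate peptide 500 nM and SAM 20 uM, 2 h RT. Step 3: anti-H3K9me1 antibody and AlphaScreen beads, 10 min, then plate read.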
Starred values were filed as active, the others as inactive; ? = inconclusive; nt = not tested or not shown; ! = not confirmed by another sample; [ ] = remark or other dose. Calls come from the whole dose curve; as a rule, active = well fitted curve in the direction sought with a large enough effect; inconclusive = small, poorly fitted or top-dose-only effect, or another doubt; inactive = no such curve, though single readings can be large; an effect the other way counts as inactive or inconclusive. Potency is the fitted concentration of half-maximal effect.

SMILES | JMJD2A Tudor | Sfp inh | L3MBTL1 block | HP1b binding inh | BAZ2B block | G9a block
Cc1ccc(CNC(=O)c2cc(NS(=O)(=O)c3ccc(C)cc3)ccn2)cc1 | -17.2% | nt | nt | -2.9% | -0.4% | -4.9%[59 µM]
Cc1ccc(Cl)cc1Nc1nc(-c2sc(NC(=O)C(C)(C)C)nc2C)cs1 | ? | -7.4% | 0.0% | 12.8% | 56.2µM* | ?
Cc1ccccc1/C=N/Nc1nc2ccccc2[nH]1 | -17.4% | ? | nt | 11.8% | -29.1% | -39.7%
CCC(C)Sc1nnc(CNS(=O)(=O)c2ccc(F)cc2)n1C (stereo not given) | -3.2% | 11.7% | nt | 56.4% | -3.9% | 11.5%
NC(=O)c1ccc[n+]([C@H]2O[C@@H](COP(=O)([O-])OP(=O)(O)OC[C@H]3O[C@@H](n4cnc5c(N)ncnc54)[C@H](O)[C@@H]3O)[C@H](O)[C@@H]2O)c1 | 79.4µM* | nt | -93.8% | 22.7% | 35.5µM* | -24.8%[12.7 µM]
Cn1ncc(Cl)c1C(=O)N/N=C/c1cccc(OC2CSC2)c1 | -18.8% | 7.4% | -1.4% | 37.4% | 79.4µM* | 0.6%
CCN(CC)C(=O)CSc1n[nH]c(=O)n1CCc1ccccc1 | -10.6% | 1.5% | nt | 9.9% | 4.7% | 4.9%
Cc1ccc(C2C(C#N)=C(N)SC(N)=C2C#N)o1 | nt | 12.6µM* | -18.7% | nt | nt | 1.58µM*
OCC1(CCOc2ccccc2)CCN(Cc2ccccc2C(F)(F)F)CC1 | -1.4% | 11.9% | 1.6% | 43.3% | -6.3% | 2.4%
Cc1cc(C=O)c(C)n1-c1cccc(C(=O)O)c1 | -17.9% | 8.2% | 25.1µM* | 19.5% | 79.4µM* | 39.8µM*
COc1cc(Nc2cc(C)nc3ncnn23)cc(OC)c1 | -12.5% | -4.9% | -0.9% | 35.9% | 12.0% | ?
CCC(C(=O)NC1CCCC1)N(C(=O)Cn1nnc(-c2ccc(C)o2)n1)C(C)(C)C (stereo not given) | -13.5% | ? | -6.2% | 31.6% | 4.7% | 31.6µM*
O=C(c1ccncc1)N1CCC[C@@]2(CCN(Cc3cc(C(F)(F)F)cc(C(F)(F)F)c3)C2)C1 | nt | ? | nt | nt | nt | 11.7%[12.7 µM]
CC1=C(CC(=O)O)c2cc(F)ccc2/C1=C/c1ccc(S(C)=O)cc1 (stereo not given) | -17.3% | 5.1% | nt | 12.2% | -16.2% | 50.1µM*
N#CC1=C(N)Nc2ncnn2C1c1ccc([N+](=O)[O-])cc1 (stereo not given) | -11.6% | -3.6% | nt | 68.0% | -16.0% | ?
CCN(CC)C(=O)Cn1cc(C(=O)C(=O)N2CC=C(c3ccccc3)CC2)c2ccccc21 | -18.0% | 1.4% | nt | 36.5% | -4.7% | 50.1µM*
Cc1ccc(-c2csc(=Nc3ccc(F)cc3)n2Cc2ccc3c(c2)OCO3)cc1C | 50.1µM* | nt | nt | ? | 4.47µM* | 14.1µM*
O=S(=O)(c1ccccc1F)N1CCN(c2nc(-c3cccs3)nc3ccccc23)CC1 | -8.2% | nt | nt | 21.1% | nt | nt
CNC(=O)COc1ccc(Nc2nnc(-c3ccc(C)c(S(=O)(=O)NC(C)(C)C)c3)c3ccccc23)cc1 | -22.9% | nt | nt | 14.9% | -13.9% | ?
COc1ccc(C2C(C(=O)c3cccs3)=C(O)C(=O)N2CCN2CCOCC2)c(OC)c1 (stereo not given) | -22.5% | 9.2% | nt | 8.8% | -19.6% | 50.1µM*
CCNC(=S)N/N=C/c1cccc(/C=N/NC(=S)NCC)c1 | -17.9% | 39.8µM* | -15.3% | -6.6% | -32.1% | ?
COc1ccc(S(=O)(=O)N2CCCN(CC(=O)Nc3ccc(OC)c(Cl)c3)CC2)cc1 | -19.7% | -8.7% | -14.1% | 43.7% | -8.8% | 44.7µM*
O=C(CCc1c[nH]c2ccccc12)NCc1ccncc1 | -1.7% | 14.8% | nt | 10.9% | 0.0% | 50.1µM*
C=CCc1ccccc1OCC(O)CN1CCN(Cc2ccc3c(c2)OCO3)CC1 (stereo not given) | -33.3% | 7.3% | -11.7% | 9.9% | 56.2µM* | 44.7µM*!
Cc1ccc(-n2ncc(C(=O)N3CCc4ccccc4C3)c2NC(=O)c2ccco2)cc1C | -16.9% | -62.0% | -19.2% | 14.6% | -11.5% | 25.1µM*
